# Experiments:
# Assay in all cases: PBM; 200 nM protein, PBS
# Details in all cases: dsDNA, one strand shown
# HOXC9 [1] = molecular target: HOXC9 (Homo sapiens, UniProt P31274 178-260, K195R)
# HOXC9 [2] = molecular target: HOXC9 (Homo sapiens, UniProt P31274 178-260)
# HOXD13 [3] = molecular target: HOXD13 (Homo sapiens, UniProt P35453 263-343, T313R)
# HOXC9 [4] = molecular target: HOXC9 (Homo sapiens, UniProt P31274 178-260, R193K)
# HOXD13 [5] = molecular target: HOXD13 (Homo sapiens, UniProt P35453 263-343)
# HOXD13 (Homo sapiens, UniProt P35453 263-343), sequence (P35453 263-343): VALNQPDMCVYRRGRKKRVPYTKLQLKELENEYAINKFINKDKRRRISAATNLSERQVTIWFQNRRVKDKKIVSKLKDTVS
# PROP1 [6] = molecular target: PROP1 (Homo sapiens, UniProt O75360 56-141)
# PROP1 (Homo sapiens, UniProt O75360 56-141), sequence (O75360 56-141): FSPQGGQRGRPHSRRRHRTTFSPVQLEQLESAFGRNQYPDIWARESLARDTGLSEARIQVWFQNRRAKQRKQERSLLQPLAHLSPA
# PROP1 [7] = molecular target: PROP1 (Homo sapiens, UniProt O75360 56-141, R99H)
# PROP1 (Homo sapiens, UniProt O75360 56-141, R99H), sequence (O75360 56-141 R99H): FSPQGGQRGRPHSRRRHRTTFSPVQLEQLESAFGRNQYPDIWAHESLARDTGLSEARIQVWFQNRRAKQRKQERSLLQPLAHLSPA
# HOXD13 [8] = molecular target: HOXD13 (Homo sapiens, UniProt P35453 263-343, T313A)
# HOXD13 (Homo sapiens, UniProt P35453 263-343, T313A), sequence (P35453 263-343 T313A): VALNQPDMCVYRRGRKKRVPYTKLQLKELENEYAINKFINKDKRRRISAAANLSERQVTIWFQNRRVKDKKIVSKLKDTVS
# HOXC9 [9] = molecular target: HOXC9 (Homo sapiens, UniProt P31274 178-260, R222W)
# HOXC9 (Homo sapiens, UniProt P31274 178-260, R222W), sequence (P31274 178-260 R222W): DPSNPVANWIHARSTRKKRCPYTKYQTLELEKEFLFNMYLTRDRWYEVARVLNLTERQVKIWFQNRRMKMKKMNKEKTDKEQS
# PROP1 [10] = molecular target: PROP1 (Homo sapiens, UniProt O75360 56-141, F88S)
# PROP1 (Homo sapiens, UniProt O75360 56-141, F88S), sequence (O75360 56-141 F88S): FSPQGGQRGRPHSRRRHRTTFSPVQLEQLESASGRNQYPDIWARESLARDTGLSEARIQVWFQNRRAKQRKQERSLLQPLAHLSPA
# PITX2 = PITX2 (Homo sapiens, UniProt Q99697 72-157)
# HOXA2 [11] = molecular target: HOXA2 (Homo sapiens, UniProt O43364 129-215, R185T)
# HOXA2 (Homo sapiens, UniProt O43364 129-215, R185T), sequence (O43364 129-215 R185T): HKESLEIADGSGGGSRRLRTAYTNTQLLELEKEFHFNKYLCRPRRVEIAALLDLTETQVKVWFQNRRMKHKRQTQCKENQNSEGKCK
# HOXA2 [12] = molecular target: HOXA2 (Homo sapiens, UniProt O43364 129-215, R185K)
# HOXA2 (Homo sapiens, UniProt O43364 129-215, R185K), sequence (O43364 129-215 R185K): as the sequence (O43364 129-215 R185T) above, with T57K counted along it
# HOXA2 [13] = molecular target: HOXA2 (Homo sapiens, UniProt O43364 129-215, Y150S)
# HOXA2 (Homo sapiens, UniProt O43364 129-215, Y150S), sequence (O43364 129-215 Y150S): as the sequence (O43364 129-215 R185T) above, with Y22S, T57R counted along it
# HOXA2 [14] = molecular target: HOXA2 (Homo sapiens, UniProt O43364 129-215)
# HOXA2 (Homo sapiens, UniProt O43364 129-215), sequence (O43364 129-215): as the sequence (O43364 129-215 R185T) above, with T57R counted along it
# ALX3 [15] = molecular target: ALX3 (Homo sapiens, UniProt O95076 139-225, N203Q)
# ALX3 (Homo sapiens, UniProt O95076 139-225, N203Q), sequence (O95076 139-225 N203Q): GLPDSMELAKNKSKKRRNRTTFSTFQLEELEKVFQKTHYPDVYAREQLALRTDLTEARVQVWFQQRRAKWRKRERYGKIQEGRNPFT
# ALX3 [16] = molecular target: ALX3 (Homo sapiens, UniProt O95076 139-225)
# ALX3 (Homo sapiens, UniProt O95076 139-225), sequence (O95076 139-225): as the sequence (O95076 139-225 N203Q) above, with Q65N counted along it
# ALX3 [17] = molecular target: ALX3 (Homo sapiens, UniProt O95076 139-225, L168Q)
# ALX3 (Homo sapiens, UniProt O95076 139-225, L168Q), sequence (O95076 139-225 L168Q): as the sequence (O95076 139-225 N203Q) above, with L30Q, Q65N counted along it
# ALX3 [18] = molecular target: ALX3 (Homo sapiens, UniProt O95076 139-225, L168V)
# ALX3 (Homo sapiens, UniProt O95076 139-225, L168V), sequence (O95076 139-225 L168V): as the sequence (O95076 139-225 N203Q) above, with L30V, Q65N counted along it
# ALX3 [19] = molecular target: ALX3 (Homo sapiens, UniProt O95076 139-225, N203S)
# ALX3 (Homo sapiens, UniProt O95076 139-225, N203S), sequence (O95076 139-225 N203S): as the sequence (O95076 139-225 N203Q) above, with Q65S counted along it
# MSX2 [20] = molecular target: MSX2 (Homo sapiens, UniProt P35548 130-214, R199I)
# MSX2 (Homo sapiens, UniProt P35548 130-214, R199I), sequence (P35548 130-214 R199I): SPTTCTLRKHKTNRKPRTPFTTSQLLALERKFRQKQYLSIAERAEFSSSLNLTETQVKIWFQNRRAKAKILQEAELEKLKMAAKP
# MSX2 [21] = molecular target: MSX2 (Homo sapiens, UniProt P35548 130-214)
# MSX2 (Homo sapiens, UniProt P35548 130-214), sequence (P35548 130-214): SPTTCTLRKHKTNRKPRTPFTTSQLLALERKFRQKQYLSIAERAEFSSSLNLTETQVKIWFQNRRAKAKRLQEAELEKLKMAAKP
# MSX2 [22] = molecular target: MSX2 (Homo sapiens, UniProt P35548 130-214, F161Y)
# MSX2 (Homo sapiens, UniProt P35548 130-214, F161Y), sequence (P35548 130-214 F161Y): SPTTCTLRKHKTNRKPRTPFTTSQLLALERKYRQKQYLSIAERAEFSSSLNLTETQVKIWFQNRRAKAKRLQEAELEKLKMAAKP
# HOXB6 [23] = molecular target: HOXB6 (Homo sapiens, UniProt P17509 132-218, K202E)
# HOXB6 (Homo sapiens, UniProt P17509 132-218, K202E), sequence (P17509 132-218 K202E): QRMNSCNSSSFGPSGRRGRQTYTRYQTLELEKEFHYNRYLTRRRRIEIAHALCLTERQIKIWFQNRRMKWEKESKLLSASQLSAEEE
# HOXB6 [24] = molecular target: HOXB6 (Homo sapiens, UniProt P17509 132-218)
# HOXB6 (Homo sapiens, UniProt P17509 132-218), sequence (P17509 132-218): as the sequence (P17509 132-218 K202E) above, with E71K counted along it
# NKX2-6 = molecular target: T1, NKX2-6 (Homo sapiens, UniProt A6NCS4 118-204, R150C)
# T1 sequence: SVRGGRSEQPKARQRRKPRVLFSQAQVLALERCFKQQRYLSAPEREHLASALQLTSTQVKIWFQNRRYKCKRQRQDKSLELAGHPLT
# HOXC9 (Homo sapiens, UniProt P31274 178-260, K195R), sequence (P31274 178-260 K195R): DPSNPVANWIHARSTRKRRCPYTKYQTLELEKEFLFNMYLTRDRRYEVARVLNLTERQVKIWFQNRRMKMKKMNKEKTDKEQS
# HOXC9 (Homo sapiens, UniProt P31274 178-260, R193K), sequence (P31274 178-260 R193K): as the sequence (P31274 178-260 R222W) above, with R16K, W45R counted along it
# HOXC9 (Homo sapiens, UniProt P31274 178-260), sequence (P31274 178-260): as the sequence (P31274 178-260 R222W) above, with W45R counted along it
# HOXD13 (Homo sapiens, UniProt P35453 263-343, T313R), sequence (P35453 263-343 T313R): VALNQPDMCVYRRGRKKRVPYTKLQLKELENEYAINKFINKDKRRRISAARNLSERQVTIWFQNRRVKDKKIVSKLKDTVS
sequence,measurement,setting,value
AGCCGTGG,binding signal,HOXC9 [1],"9.64 upbm affinity estimate (log intensity, higher = more binding, comparable within an allelic series)"
same,binding signal,HOXC9 [2],"9.68 upbm affinity estimate (log intensity, higher = more binding, comparable within an allelic series)"
same,binding signal,HOXD13 [3],"9.67 upbm affinity estimate (log intensity, higher = more binding, comparable within an allelic series)"
same,binding signal,HOXC9 [4],"9.58 upbm affinity estimate (log intensity, higher = more binding, comparable within an allelic series)"
same,binding signal,HOXD13 [5],"9.7 upbm affinity estimate (log intensity, higher = more binding, comparable within an allelic series)"
same,binding signal,PROP1 [6],"6.79 upbm affinity estimate (log intensity, higher = more binding, comparable within an allelic series)"
same,binding signal,PROP1 [7],"6.82 upbm affinity estimate (log intensity, higher = more binding, comparable within an allelic series)"
same,binding signal,HOXD13 [8],"9.83 upbm affinity estimate (log intensity, higher = more binding, comparable within an allelic series)"
same,binding signal,HOXC9 [9],"9.77 upbm affinity estimate (log intensity, higher = more binding, comparable within an allelic series)"
same,binding signal,PROP1 [10],"6.72 upbm affinity estimate (log intensity, higher = more binding, comparable within an allelic series)"
GCAGCGCC,binding signal,HOXC9 [1],"9.72 upbm affinity estimate (log intensity, higher = more binding, comparable within an allelic series)"
same,binding signal,HOXC9 [2],"9.88 upbm affinity estimate (log intensity, higher = more binding, comparable within an allelic series)"
same,binding signal,HOXD13 [3],"9.55 upbm affinity estimate (log intensity, higher = more binding, comparable within an allelic series)"
same,binding signal,PITX2,"7.75 upbm affinity estimate (log intensity, higher = more binding, comparable within an allelic series)"
same,binding signal,HOXC9 [4],"9.72 upbm affinity estimate (log intensity, higher = more binding, comparable within an allelic series)"
same,binding signal,HOXD13 [5],"9.61 upbm affinity estimate (log intensity, higher = more binding, comparable within an allelic series)"
same,binding signal,HOXD13 [8],"9.59 upbm affinity estimate (log intensity, higher = more binding, comparable within an allelic series)"
same,binding signal,HOXC9 [9],"9.72 upbm affinity estimate (log intensity, higher = more binding, comparable within an allelic series)"
CACGCGGG,binding signal,HOXC9 [1],"9.44 upbm affinity estimate (log intensity, higher = more binding, comparable within an allelic series)"
same,binding signal,HOXA2 [11],"7.04 upbm affinity estimate (log intensity, higher = more binding, comparable within an allelic series)"
same,binding signal,HOXC9 [2],"9.53 upbm affinity estimate (log intensity, higher = more binding, comparable within an allelic series)"
same,binding signal,HOXC9 [4],"9.49 upbm affinity estimate (log intensity, higher = more binding, comparable within an allelic series)"
same,binding signal,HOXA2 [12],"10.2 upbm affinity estimate (log intensity, higher = more binding, comparable within an allelic series)"
same,binding signal,HOXC9 [9],"9.63 upbm affinity estimate (log intensity, higher = more binding, comparable within an allelic series)"
same,binding signal,HOXA2 [13],"10.4 upbm affinity estimate (log intensity, higher = more binding, comparable within an allelic series)"
same,binding signal,HOXA2 [14],"7.18 upbm affinity estimate (log intensity, higher = more binding, comparable within an allelic series)"
AGGTGGGG,binding signal,HOXC9 [1],"9.9 upbm affinity estimate (log intensity, higher = more binding, comparable within an allelic series)"
same,binding signal,HOXA2 [11],"7.38 upbm affinity estimate (log intensity, higher = more binding, comparable within an allelic series)"
same,binding signal,HOXC9 [2],"9.9 upbm affinity estimate (log intensity, higher = more binding, comparable within an allelic series)"
same,binding signal,ALX3 [15],"7.84 upbm affinity estimate (log intensity, higher = more binding, comparable within an allelic series)"
same,binding signal,HOXC9 [4],"9.81 upbm affinity estimate (log intensity, higher = more binding, comparable within an allelic series)"
same,binding signal,HOXA2 [12],"10.4 upbm affinity estimate (log intensity, higher = more binding, comparable within an allelic series)"
same,binding signal,ALX3 [16],"7.86 upbm affinity estimate (log intensity, higher = more binding, comparable within an allelic series)"
same,binding signal,ALX3 [17],"7.87 upbm affinity estimate (log intensity, higher = more binding, comparable within an allelic series)"
same,binding signal,HOXC9 [9],"9.81 upbm affinity estimate (log intensity, higher = more binding, comparable within an allelic series)"
same,binding signal,ALX3 [18],"7.85 upbm affinity estimate (log intensity, higher = more binding, comparable within an allelic series)"
same,binding signal,HOXA2 [13],"10.4 upbm affinity estimate (log intensity, higher = more binding, comparable within an allelic series)"
same,binding signal,ALX3 [19],"7.82 upbm affinity estimate (log intensity, higher = more binding, comparable within an allelic series)"
same,binding signal,HOXA2 [14],"7.26 upbm affinity estimate (log intensity, higher = more binding, comparable within an allelic series)"
CACAATTA,binding signal,HOXC9 [1],"11.7 upbm affinity estimate (log intensity, higher = more binding, comparable within an allelic series)"
same,binding signal,HOXC9 [2],"11.7 upbm affinity estimate (log intensity, higher = more binding, comparable within an allelic series)"
same,binding signal,MSX2 [20],"12.1 upbm affinity estimate (log intensity, higher = more binding, comparable within an allelic series)"
same,binding signal,HOXC9 [4],"11.7 upbm affinity estimate (log intensity, higher = more binding, comparable within an allelic series)"
same,binding signal,MSX2 [21],"13.4 upbm affinity estimate (log intensity, higher = more binding, comparable within an allelic series)"
same,binding signal,MSX2 [22],"13 upbm affinity estimate (log intensity, higher = more binding, comparable within an allelic series)"
CCCCCCAC,binding signal,HOXC9 [1],"9.36 upbm affinity estimate (log intensity, higher = more binding, comparable within an allelic series)"
same,binding signal,HOXB6 [23],"8.84 upbm affinity estimate (log intensity, higher = more binding, comparable within an allelic series)"
same,binding signal,HOXC9 [2],"9.41 upbm affinity estimate (log intensity, higher = more binding, comparable within an allelic series)"
same,binding signal,HOXD13 [3],"9.08 upbm affinity estimate (log intensity, higher = more binding, comparable within an allelic series)"
same,binding signal,HOXC9 [4],"9.4 upbm affinity estimate (log intensity, higher = more binding, comparable within an allelic series)"
same,binding signal,HOXD13 [5],"9.3 upbm affinity estimate (log intensity, higher = more binding, comparable within an allelic series)"
same,binding signal,HOXD13 [8],"9.15 upbm affinity estimate (log intensity, higher = more binding, comparable within an allelic series)"
same,binding signal,HOXC9 [9],"9.29 upbm affinity estimate (log intensity, higher = more binding, comparable within an allelic series)"
same,binding signal,HOXB6 [24],"8.7 upbm affinity estimate (log intensity, higher = more binding, comparable within an allelic series)"
GAGGGTCC,binding signal,HOXC9 [1],"9.32 upbm affinity estimate (log intensity, higher = more binding, comparable within an allelic series)"
same,binding signal,HOXB6 [23],"8.91 upbm affinity estimate (log intensity, higher = more binding, comparable within an allelic series)"
same,binding signal,HOXC9 [2],"9.31 upbm affinity estimate (log intensity, higher = more binding, comparable within an allelic series)"
same,binding signal,HOXC9 [4],"9.32 upbm affinity estimate (log intensity, higher = more binding, comparable within an allelic series)"
same,binding signal,HOXC9 [9],"9.63 upbm affinity estimate (log intensity, higher = more binding, comparable within an allelic series)"
same,binding signal,HOXB6 [24],"8.74 upbm affinity estimate (log intensity, higher = more binding, comparable within an allelic series)"
TCCAGGGA,binding signal,HOXC9 [1],"9.73 upbm affinity estimate (log intensity, higher = more binding, comparable within an allelic series)"
same,binding signal,NKX2-6,"9.47 upbm affinity estimate (log intensity, higher = more binding, comparable within an allelic series)"
same,binding signal,HOXC9 [2],"9.67 upbm affinity estimate (log intensity, higher = more binding, comparable within an allelic series)"
same,binding signal,HOXC9 [4],"9.68 upbm affinity estimate (log intensity, higher = more binding, comparable within an allelic series)"
same,binding signal,HOXC9 [9],"9.68 upbm affinity estimate (log intensity, higher = more binding, comparable within an allelic series)"
CTTATAAA,binding signal,HOXC9 [1],"11.3 upbm affinity estimate (log intensity, higher = more binding, comparable within an allelic series)"
same,binding signal,HOXC9 [2],"11.2 upbm affinity estimate (log intensity, higher = more binding, comparable within an allelic series)"
same,binding signal,HOXD13 [3],"10.7 upbm affinity estimate (log intensity, higher = more binding, comparable within an allelic series)"
same,binding signal,HOXC9 [4],"11.2 upbm affinity estimate (log intensity, higher = more binding, comparable within an allelic series)"
same,binding signal,HOXD13 [5],"11.8 upbm affinity estimate (log intensity, higher = more binding, comparable within an allelic series)"
same,binding signal,HOXD13 [8],"11.5 upbm affinity estimate (log intensity, higher = more binding, comparable within an allelic series)"
ACTTTACG,binding signal,HOXC9 [1],"11.5 upbm affinity estimate (log intensity, higher = more binding, comparable within an allelic series)"
same,binding signal,HOXC9 [2],"11.7 upbm affinity estimate (log intensity, higher = more binding, comparable within an allelic series)"
same,binding signal,HOXC9 [4],"11.5 upbm affinity estimate (log intensity, higher = more binding, comparable within an allelic series)"
GCGTCGCC,binding signal,HOXC9 [1],"9.69 upbm affinity estimate (log intensity, higher = more binding, comparable within an allelic series)"
same,binding signal,HOXC9 [2],"9.74 upbm affinity estimate (log intensity, higher = more binding, comparable within an allelic series)"
same,binding signal,MSX2 [20],"9.45 upbm affinity estimate (log intensity, higher = more binding, comparable within an allelic series)"
same,binding signal,HOXC9 [4],"9.48 upbm affinity estimate (log intensity, higher = more binding, comparable within an allelic series)"
same,binding signal,MSX2 [21],"9.4 upbm affinity estimate (log intensity, higher = more binding, comparable within an allelic series)"
same,binding signal,HOXC9 [9],"9.77 upbm affinity estimate (log intensity, higher = more binding, comparable within an allelic series)"
same,binding signal,MSX2 [22],"9.49 upbm affinity estimate (log intensity, higher = more binding, comparable within an allelic series)"

# From publication PMC11006913
